MCF10A rereplic: A quantitative high throughput screen for small molecules that induce DNA re-replication in MCF 10a normal breast cells | MCF 10A DNA re-replication, Hoechst nuclear intensity, 48 h | Potency, µM (series often up to 46.1 µM), most hits filed as activators | 350,000 tested, 2.9% active | AID 624296, 2012; note: nearly all actives have a fitted effect of over 50% in size
KB-V1 cytotox: qHTS assay for MDR1-selective chemotherapeutics: Primary screen using the drug-selected MDR subline cells KB-V1 | KB-V1 MDR cells viability, CellTiter-Glo, 72 h | Potency, µM (top dose mostly 46.1 µM), hits mostly cytotoxic | 400,000 tested, 3.4% active; note: nearly all actives have a fitted effect of over 60% in size
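Drug-selected KB-V1 cells, grown in DMEM lacking phenol red with 10% FBS, receive compound titrations; after three days at 37 degrees C, surviving cell ATP is quantified by CellTiter-Glo luminescence and responses normalized and curve-fitted.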
KB-3-1 tox: qHTS assay for MDR1-selective chemotherapeutics: Primary screen using the parental adenocarcinoma cell KB-3-1. KB-3-1 viability, CellTiter-Glo ATP luminescence, 72 h. Potency, µM (series often up to 46.1 µM), most hits filed as cytotoxic. 400,000 tested, 1.4% active; note: nearly all actives have a fitted effect of over 60% in size
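Parental KB-3-1 adenocarcinoma cells in phenol-red-free DMEM with 10% FBS were pin-treated with compounds at several concentrations, incubated 72 h at 37 °C, and viability read by CellTiter-Glo luminescence; concentration-effect curves were fitted after normalization.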
SW480 rerep: A quantitative high throughput screen for small molecules that induce DNA re-replication in SW480 colon adenocarcinoma cells; SW480 DNA re-replication, Hoechst DNA content imaging, 48 h; Potency, µM (doses to about 46.1 µM), actives largely listed as activators; 340,000 tested, 1.8% active; AID 624297, 2012; note: nearly all actives have a fitted effect of over 55% in size
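DNA re-replication was detected as more nuclei of elevated Hoechst intensity after 48 hr exposure to compound (23 nL pinned per well of 250 cells).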
IL-1B inflam inh: qHTS for Inhibitors of Inflammasome Signaling: IL-1-beta AlphaLISA Primary Screen; THP-1 LPS/ATP IL-1B secretion, AlphaLISA, 16 h; stronger effect = lower value; activity change, % at 57.5 µM; 360,000 tested, 4.7% active; AID 743279, 2014; in the data active = activity change below about -50%; inconclusive = mostly about -30% to -49%
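Secreted IL-1B measured by AlphaLISA bead assay after 16 h compound exposure of THP-1 cells; compounds (final up to 57.5 uM) added 1 h before LPS (250 ng/mL) and ATP (1.25 mM) stimulation; lower signal means less secretion.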
Large screens that a line does not name were inactive. In the library only some 9.9% were active in any assay of this set; here they are far more common. Unless noted, calls come from the whole dose curve; as a rule, active = well fitted curve in the direction sought with a large enough effect; inconclusive = small, poorly fitted or top-dose-only effect, or another doubt; inactive = no such curve, though single readings can be large; an effect the other way counts as inactive or inconclusive.

COc1cc(C(=O)OCC(=O)NC2CCCC2)cc(NC(=O)c2ccco2)c1OC	KB-V1 cytotox 4.61µM
CCCOc1ccc(-c2nc(C#N)c(N3CCN(CC)CC3)o2)cc1	MCF10A rereplic inconclusive, IL-1B inflam inh -60.1
CN(C)S(=O)(=O)c1ccc2c(c1)N(CC(=O)NCc1ccccc1)C(=O)C1CCCCN21 (centres undefined)	none (no result: MCF10A rereplic, SW480 rerep, IL-1B inflam inh)
COCCn1c(=N)c(S(=O)(=O)c2ccc(F)cc2)cc2c(=O)n3ccccc3nc21	MCF10A rereplic 18µM, KB-3-1 tox inconclusive, SW480 rerep 21µM
COc1ccc(Cl)cc1Cn1c(C)c(C(=O)NCc2ccc(F)cc2)sc1=O	KB-V1 cytotox 15µM, KB-3-1 tox inconclusive (no result: MCF10A rereplic, SW480 rerep)
CC(C)n1nc(C(=O)Nc2nc3ccccc3[nH]2)c2ccccc2c1=O	MCF10A rereplic inconclusive, KB-V1 cytotox inconclusive, IL-1B inflam inh -52.5
O=C(NN=Cc1ccc2c(c1)OCO2)NN=Cc1ccc2c(c1)OCO2	MCF10A rereplic inconclusive, KB-V1 cytotox inconclusive, IL-1B inflam inh -89.5
O=C(O)c1ccccc1C(=O)Nc1ccc(Br)c(C(F)(F)F)c1	none
COc1cc2sc3cc(NCc4ccc5c(c4)OCO5)ccc3c(=O)c2cc1OC	SW480 rerep inconclusive
COc1ccc(Cc2c(-c3ccc(F)cc3)nc3cc(C)c(Br)c(C)n23)c(C)c1	KB-V1 cytotox inconclusive (no result: MCF10A rereplic, SW480 rerep)
COc1ccc(CN2CCN(Cc3c[nH]c4ccccc34)CC2)cc1OC	none (no result: MCF10A rereplic, SW480 rerep)
CCOC(=O)C1=C(C)N(C)C(=O)NC1c1cc2c(cc1[N+](=O)[O-])OCO2 (centres undefined)	none
COc1cc(-c2nc(-c3ccc(NC(=O)c4ccc5c(c4)OCO5)cc3)no2)cc(OC)c1OC	MCF10A rereplic 9.2µM, SW480 rerep inconclusive, IL-1B inflam inh inconclusive
CN(C)C/C=C/C(=O)Nc1cccc(-c2c[nH]c3ncnc(Oc4ccc(NC(=O)CC(=O)Nc5ccc(F)cc5)cc4F)c23)c1	MCF10A rereplic inconclusive, IL-1B inflam inh -90
O=C(N/N=C/c1sc(N2CCOCC2)nc1-c1ccccc1)c1ccccc1F	MCF10A rereplic inconclusive
Cc1ccc(/C=N/n2cnc3sc4c(c3c2=O)CCCC4)o1	MCF10A rereplic inconclusive, KB-V1 cytotox inconclusive, SW480 rerep inconclusive, IL-1B inflam inh -57.7
O=C(Nc1ccc(N2CCOCC2)c(Cl)c1)c1cc2ccccc2o1	MCF10A rereplic 13µM, KB-V1 cytotox inconclusive, KB-3-1 tox inconclusive, IL-1B inflam inh -78
O=C1c2cccnc2C(=O)N1Cc1ccc(S(=O)(=O)N2CCOc3ccccc32)cc1	none
COc1ccc(-c2cn[nH]c2-c2ccc(OCc3ccccc3)cc2O)cc1OC	MCF10A rereplic inconclusive, KB-V1 cytotox inconclusive, KB-3-1 tox inconclusive, SW480 rerep inconclusive, IL-1B inflam inh -101.1
C=CCS(=O)(=O)c1nc2ccccc2s1	MCF10A rereplic 7.3µM, KB-V1 cytotox 23µM, KB-3-1 tox inconclusive, SW480 rerep inconclusive, IL-1B inflam inh -115
CCC(=O)c1ccc(OCc2ccccc2)c(OC)c1	KB-V1 cytotox inconclusive
O=C(CCC1CCCCC1)Nc1ccc(C(=O)c2ccncc2)cc1	IL-1B inflam inh -92
O=S(=O)(c1cc(F)ccc1F)N1CCN(c2ncnc3ccccc23)CC1	MCF10A rereplic 5.8µM, KB-V1 cytotox 9.2µM, KB-3-1 tox 5.17µM, SW480 rerep 18.4µM
COc1cccc(CC2(CO)CCCN(Cc3cn(C)c4ccccc34)C2)c1 (centres undefined)	MCF10A rereplic inconclusive
CCC(C)n1c(SCC(=O)NC2CCS(=O)(=O)C2)nc2ccccc2c1=O (centres undefined)	none
O=C(NC1CCCCC1)c1cc(F)cc2c1OCOC2	none
O=[N+]([O-])c1ccc(O)c(/C=N/Nc2ncnc3c2cnn3-c2ccccc2)c1	KB-3-1 tox inconclusive, SW480 rerep 2.31µM
O=C1O[C@@H](c2ccccc2)C[C@@H](O)[C@H](O)CCCCc2ccccc21	none (no result: MCF10A rereplic, SW480 rerep)
COc1cc(-n2c(N)c(C(=O)NCc3ccco3)c3nc4ccccc4nc32)cc(OC)c1OC	MCF10A rereplic 9.2µM, SW480 rerep 12µM
N#CC(C#N)=C(Nc1ccc(F)cc1)SCc1cccc(Br)c1	MCF10A rereplic 3.3µM, KB-V1 cytotox 9.2µM, KB-3-1 tox 10µM, SW480 rerep inconclusive, IL-1B inflam inh -96
CC(=O)Nc1nc(-c2ccccc2)c(-c2ccccc2)o1	IL-1B inflam inh -66
COc1ccc(N2CCN(C(=O)CN3CCN(c4nc(-c5ccc(F)cc5)cs4)CC3)CC2)cc1	MCF10A rereplic inconclusive, KB-V1 cytotox inconclusive, KB-3-1 tox 23µM, SW480 rerep inconclusive, IL-1B inflam inh -52
COc1ccc(NC(=O)C2CC2(Cl)Cl)cc1S(=O)(=O)N1CCCCC1 (centres undefined)	none (no result: MCF10A rereplic, SW480 rerep)
COc1ccc(Cl)cc1NC(=O)CCN1CCN(C)CC1	none
CCN(CC)C(=S)S	SW480 rerep inconclusive (no result: KB-V1 cytotox, KB-3-1 tox, IL-1B inflam inh)
Cc1nc2ccccc2c(=O)n1/N=C/c1ccc(C(C)C)cc1	MCF10A rereplic inconclusive
COCCNC(=S)N(Cc1cccs1)Cc1cc2cccc(C)c2[nH]c1=O	IL-1B inflam inh -56
O=C(O)C1C2CC3C(OC(=O)C31)C2Cl (centres undefined)	none
CCOC(=O)C1(Cc2ccccc2C(F)(F)F)CCN(C(C)CSC)CC1 (centres undefined)	none
O=C(Nc1ccccc1N1CCCC1)c1cc(S(=O)(=O)N2CCOCC2)ccc1Cl	none
CCCNC(=O)c1ccccc1NC(=O)c1ccccc1N(C)S(C)(=O)=O	none
COC(=O)c1sc(-c2ccc(C(C)(C)C)cc2)cc1NC(=O)CSCC(=O)O	MCF10A rereplic 15µM, KB-V1 cytotox inconclusive
O=C(NC1CCCC1)C1C(c2ccc(C(F)(F)F)cc2)=Nc2ccccc2N1C(=O)c1cc2ccccc2[nH]1 (centres undefined)	KB-V1 cytotox 13µM, KB-3-1 tox inconclusive (no result: MCF10A rereplic, SW480 rerep)
Cc1cc(C)n2c(NC3CCCCC3)c(CC(C)C)nc2n1	none (no result: MCF10A rereplic, SW480 rerep)
CC(=O)c1ccc(NC(=O)NC2CCCCCCC2)cc1	IL-1B inflam inh -66
CCN(CC)S(=O)(=O)c1ccc(NC(=O)NCc2noc3ccc(C)cc23)cc1	KB-3-1 tox inconclusive (no result: MCF10A rereplic, SW480 rerep, IL-1B inflam inh)
CCC(=O)Nc1nn(C)c2nc3c(C)cccc3cc12	MCF10A rereplic 6.5µM, SW480 rerep 21µM
Cc1ccc(-c2cc3nccc(-c4cc([N+](=O)[O-])ccc4O)n3n2)cc1	KB-V1 cytotox inconclusive, KB-3-1 tox 23µM (no result: MCF10A rereplic, SW480 rerep, IL-1B inflam inh)
COc1ccc(NC(=O)CN(C)CC(=O)NC(=O)NC2CCCCC2)cc1	none
Cc1ccc(S(=O)(=O)N(C)Cc2ccc(C(=O)N/N=C/c3ccc(OC(F)F)cc3OC(F)F)cc2)cc1	KB-V1 cytotox 5.8µM, KB-3-1 tox inconclusive
CC(=O)c1cccc(CN2CCC(CO)(CCCc3ccccc3)CC2)c1	KB-V1 cytotox inconclusive
Cc1nnc(SCC(=O)N/N=C/c2cn(-c3ccccc3)nc2-c2ccccc2)n1-c1ccccc1	MCF10A rereplic inconclusive, KB-V1 cytotox inconclusive, IL-1B inflam inh -78

Screens as filed in PubChem BioAssay.
